The text below walks through data of PubChem BioAssay (NCI).

About 83,000 compounds went through this panel and 20% of them were active in at least one assay; those are over-represented in the sample as a whole.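 Single-dose data. Exposure time 48 hours. Values below 10 considered active.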 Values without a mark were called inactive. Activity calls are given as the source filed them.

The experiment relates to KM12 colon. The experiment in a line: NCI-60 one-dose screen, 48 h (100 = growth as untreated, 0 = no growth, -100 = all killed). Particulars: 10 µM.
Consider `COc1cc(/C=C/C(=O)c2ccc(C(F)(F)F)cc2)ccc1Oc1nc(Nc2ccc(F)cc2)nc(N(C)C)n1`, for which the growth is 87.8%. As to `Cc1ccc(/C=C/C(=O)c2ccc(NC(=O)CSc3nnc(-c4c[nH]c5ccccc45)n3-c3ccccc3)cc2)c(C)c1`, the growth was 66.6%. In the case of `N#Cc1c(-c2ccc(Cl)cc2)cc(-c2ccccc2)nc1OCc1ccccc1` it was 82.6%. As for `Nc1nnc(-c2c[nH]c3ncccc23)c(-c2c[nH]c3ccc(Br)cc23)n1`, the growth is 39.3%. Take `CC(=O)OC[C@@]1(C)C2CC[C@]3(C)C(CC=C4C5CC(C)(C)CC[C@]5(C(=O)Nc5ccccc5)CC[C@]43C)[C@@]2(C)C[C@@H](OC(C)=O)[C@@H]1OC(C)=O` (some centres not stated): the growth was 49%. Next, `C/C(=C\c1ccc(O)cc1O)c1ccc2ccc(O)cc2[o+]1`: 22.5%; `CCCCOc1ccc(Nc2nc3ccccc3nc2Nc2ccc(OCCCC)cc2)cc1`: 86.8%; `Nc1nc(Nc2ccc(Cl)cc2)nn1Cc1cccc(Br)c1`: 16.7%. As to `COc1ccc(/C=N/N=C(\C)c2ccc3c(c2)Nc2ccccc2S3)cc1O`, the growth was 39.2%. With `O=C(CSc1nnc(-c2c[nH]c3ccccc23)n1-c1ccccc1)c1ccc(Br)cc1`, the growth was 34.6%.

Consider `COC(=O)c1c(C(=O)OC)c2n(c1C)[C@@H]([C@@H](C)[C@H]1CC[C@H]3[C@@H]4CCC5=CC(=O)CC[C@]5(C)[C@H]4CC[C@]13C)SC2`, for which the growth is 25.8%. Next, `COc1ccc(C(=O)/C=C/c2cc(C(F)(F)F)cc(C(F)(F)F)c2)cc1S(N)(=O)=O`: -75.4% (active). Next, `CCCn1c(O)c(N=Nc2nc(-c3cc4ccccc4oc3=O)cs2)c2cc(Br)ccc21`: 106%; `O/N=C(\CSc1nnc(-c2c[nH]c3ccccc23)n1-c1ccccc1)c1ccc(Br)cc1`: 2.11% (active); `CC(=O)Oc1ccccc1C(=O)Oc1ccc(C(=O)/C=C/c2ccncc2)cc1`: 22%.

`CC(=O)C1=C(C)NC(SCC(=O)Nc2ccc(S(=O)(=O)Nc3cc(C)on3)cc2)=NC1c1ccccc1` (configuration not stated): the growth is 99.8%. In the case of `COc1cc2c3c(n(CCCn4ccnc4)c(=O)c2cc1OC)-c1nc2c(cc1C3=O)OCO2` it was 59.6%.

Consider `O=S(=O)(Nc1ncccn1)c1ccc(-n2c(-c3ccc(Br)cc3)nc(-c3ccccc3)c2-c2ccccc2)cc1`, for which the growth was 27.7%. In the case of `COc1ccc(-c2cc(C(=O)N=Nc3c(O)[nH]c4ccc(Br)cc34)c3ccccc3n2)cc1` it was 23.1%; in that of `CCOC(=O)CNC(=O)CN(Cc1ccccc1)C(=O)[C@@]1(C)CCC[C@]2(C)[C@H]3CC4C(C(C)C)=C[C@]3(CC[C@H]21)[C@@H]1C(=O)CCC(=O)[C@H]41`, 77.7%. Regarding `CC1(c2ccccc2)NC(=O)N(CC(=O)Nc2ccc(C(=O)/C=C/C=C/c3ccccc3)cc2)C1=O` (configuration not stated), the growth is 21%. Next, `O=c1c2ccccc2nc(COc2ccccc2)n1/N=C/c1ccc(F)cc1`: 93.5%; `COc1ccc(-c2cc(-c3cc(C(=O)c4ccccc4)n4ccc(C)cc34)nc(N)c2C#N)cc1`: 85.4%.

For `O=C(Nc1cccc(C(F)(F)F)c1)c1cncc(C#Cc2cnc3ccc(N4CCOCC4)nn23)c1`, the growth is -24.1% (active). Next, `CN(C(=O)c1ccc(C(F)(F)F)cc1C(F)(F)F)c1sc2c(c1C#N)CCC(=O)C2`: 74.3%. Regarding `C#CCNC(=O)CCC(=O)OC[C@]12CC[C@@H](C(=C)C)[C@@H]1C1CC[C@@H]3[C@@]4(C)CCCNC(C)(C)[C@@H]4CC[C@@]3(C)[C@]1(C)CC2` (some centres not stated), the growth is 6.5% (active). Turning to `COc1ccc2[nH]cc(/C=N/Nc3ccc(Br)cn3)c2c1`, the growth was -0.565% (active). In the case of `[2H]C([2H])([2H])Oc1ccc2ncc(C#Cc3cncc(C(=O)Nc4ccc(CN5CCN(C)CC5)c(C(F)(F)F)c4)c3)n2n1` it was -94.1% (active); in that of `COc1ccc(CN2[C@H](C(=O)NCc3ccc(C(=O)NO)cc3)Cc3c([nH]c4ccccc34)[C@H]2C2CC2)cc1`, 44.7%. Next, `O=c1[nH]c2ccccc2cc1CSc1ccc(Nc2nccc(-c3ccc(C(F)(F)F)cc3)n2)cc1`: 46.8%. With `CN(C)c1ccc(/C=C/c2nc3ccccc3c(=O)n2CC(=O)Nc2ccccc2)cc1`, the growth is 75.7%. In the case of `Cc1ccc(-c2nc(Nc3ccc(C)c(S(N)(=O)=O)c3)c3ccccc3n2)cc1` it was 40%.
